# Pf growth 48h: inhibits P. falciparum growth in the first generation, 48 h; P. falciparum luciferase growth in erythrocytes, 48 h; actives 5.9% (n = 310,000); Potency, µM (titrated, usually from 28.7 µM), for inactives: at the highest dose activity change, negative = inhibition, usual class: inhibitors; note: potency is the fitted concentration of half-maximal effect; % is set by controls: 0 for no effect and ±100 for the full control effect
#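 In quantitative HTS format, infected erythrocytes bearing luciferase-reporter parasites were treated for a single generation at 37 C. Luminescence after adding detection reagent served as the growth measure.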
# SARS PLP yeast: inhibitors of SARS-CoV papain-like protease in yeast; S. cerevisiae expressing SARS-CoV PLpro, growth rescue; AID 485353; actives 0.19% (n = 330,000); Potency, µM (top dose mostly 32.9 µM), for the others: at the highest dose activity, positive = growth rescue, usual class: activators; calls by dose curve; note: potency is the fitted concentration of half-maximal effect; 0% is about no effect; nearly all actives have a fitted effect of over 55% in size
# AMA1 RON2 block: disrupts binding of P. falciparum AMA1 to RON2. AlphaScreen AMA1-biotinylated RON2 peptide binding. actives 0.2% (n = 360,000). Potency, µM (titrated, usually from 58.2 µM), for the others: at the top dose activity change, negative = inhibition, hits mostly inhibitors;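 note: potency is the fitted concentration of half-maximal effect; 0% = vehicle wells and -100% = peptide control; nearly all actives have a fitted effect of over 45% in size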
#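 AMA1 (3D7) with his tag at 25 nM final met compounds first, then biotinylated RON2 peptide at 25 nM; detection used donor plus acceptor beads, 10 µg/mL apiece, read by AlphaScreen after 30 min at room temperature.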
# Shiga inhibitor: inhibitors of Shiga toxin in Vero cells | Vero cells, Shiga toxin protein synthesis inhibition reporter | inhibition, % at 38.7 µM | actives 9.2% (n = 290,000) | AID 2315; in the data active = inhibition mostly above about 28%, no sharp cut-off; inactive = mostly below about 43%; note: 0% is about no effect
# CHX counter: affects cycloheximide protein synthesis inhibition readout, counter-screen | cell reporter, cycloheximide protein synthesis inhibition counterscreen | max response, % | actives 12% (n = 300,000); in the data active = max response mostly above about 13%, no sharp cut-off; inactive = mostly below about 14%; note: read at 38.3 µM for the half of the compounds with a filed dose; 0% is about no effect
# Pf growth 96h: P. falciparum growth inhibition at 96 hour, primary screen for plastid delayed-death inhibitors | P. falciparum luciferase reporter growth, 96 h | Potency, µM (doses to about 28.7 µM), for the others: top-dose activity change, negative = inhibition, usual class: inhibitors | actives 6.9% (n = 320,000); note: potency is the fitted concentration of half-maximal effect; % is set by controls: 0 for no effect and ±100 for the full control effect
#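 Two parasite generations (96 h, 37 C, 5% CO2) of compound exposure in infected erythrocytes (0.05% parasitemia, 2% hematocrit). Luciferase-reporter P. falciparum; decreased luminescence indicates inhibited growth, aimed at apicoplast-acting delayed death.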
# Active calls of the source: *; i = inactive; ? = inconclusive; / = not tested or not shown; + = active, no number; [ ] = another dose, or the depositor's remark. Shown are actives, neighbours in structure and some others; about 19% of the full set was active somewhere. Unless noted, calls come from the whole dose curve; as a rule, active = well fitted curve in the direction sought with a large enough effect; inconclusive = small, poorly fitted or top-dose-only effect, or another doubt; inactive = no such curve, though single readings can be large; an effect the other way counts as inactive or inconclusive.
SMILES,Pf growth 48h,SARS PLP yeast,AMA1 RON2 block,Shiga inhibitor,CHX counter,Pf growth 96h
O=C(O)c1cccc(CN2C(=O)SC(Nc3cccc4ccccc34)C2=O)c1 (centres undefined),8%,0%,94%,22,3,14%
CCCc1cc(C(=O)N2CCCC(C(=O)c3cc(C)c(OC)c(C)c3)C2)n(C)n1 (centres undefined),?,-1%,0%,-13,0,5%
Cc1ccc(-n2nc3c(c2NC(=O)c2ccc(S(=O)(=O)N4CCOCC4)cc2)CSC3)c(C)c1,5.9µM*,12%,0%,9,9,-22%
COc1ccccc1-n1cnc2cc(NC(C)=O)ccc21,-22%,4%,-24%,-13,1,/
CCOC(=O)CNC(=O)CSc1nccn1Cc1ccco1,4%,0%,2%,-8,-2,39%
COc1cccc(C(=O)NC2CCCC2)c1,14%,0%,-2%,43,7,4.7µM*
COc1ccc(CN(C(=O)CCC(=O)Nc2cc(C)on2)C(C(=O)NC(C)(C)C)c2cccc(OC)c2OC)cc1 (centres undefined),?,5%,12%,24,-3,-25%
CC1CCN(C(=O)NC(=O)c2ccc(Cl)cc2)CC1,6%,3%,-9%,23,3,-10%
O=C(CSc1cnc2ccccc2n1)c1ccc(F)cc1,317%,?,55%,65*,60*,352%
O=C(C1=C[C@@H](C2CC2)C[C@@H](OCc2ccc(CO)cc2)O1)N1CCN(Cc2ccc3c(c2)OCO3)CC1,0%,0%,-1%,-6,-3,13%
CCOc1ccc(Nc2nc3cc(S(=O)(=O)CC)ccc3o2)cc1,-31%,1%,0%,22,10,13µM*
Cc1ccc(S(=O)(=O)N=Nc2c(O)[nH]c3ccccc23)cc1,5%,-5%,-5%,-10,-8,12µM*
COc1ccc(-c2csc(NC(=O)CSCc3c(C)noc3C)n2)c(OC)c1,?,-8%,?,/,/,10µM*
Cc1ccc(C(=O)NN=Cc2ccc3c(c2)OCO3)cc1,/,/,-1%,/,/,/
CC(=O)Nc1ccc(NC(=O)c2c([N+](=O)[O-])cnn2C)cc1,5%,18%,42%,/,3,?
COc1ccc(-c2csc(-c3[nH]cnc3N)n2)cc1,-26%,-2%,113%,86*,28*,?
Cc1ccc(NC(=S)N2CCC(NC(=O)c3ccccc3)CC2)cc1,8%,0%,-3%,11,-1,0%
COc1cccc(C(=O)Nc2ccc(NC(=O)C(C)C)nc2)c1,17%,-1%,-1%,15,8,26%
Cc1ccc(CNC(=O)c2ccccc2N)cc1,41%,-1%,6%,10,1,-7%
S=c1[nH]nc(-c2ccc(Cl)cc2)n1-c1ccc2c(c1)OCCO2,-7%,-5%,-1%[2.32 µM],33,0,?
CCOC(=O)N1CCN(C(=O)CN(Cc2ccc(Cl)cc2)S(=O)(=O)c2ccc(C)cc2)CC1,/,-2%,0%,-17,27,1.9µM*
C/C(=N\NC(=O)c1cccc(S(=O)(=O)N2CCCC2)c1)c1cccs1,20%,6%,19%,50*,19*,3%
Cn1c(=O)c2c(nc3n2CC(COc2ccccc2)O3)n(C)c1=O (centres undefined),0%,-1%,6%,23,-2,9.3µM*
COc1cccc(NC(=O)/C=C/c2ccco2)c1,306%,-4%,-3%,140*,52*,258%
CCN(CC)CCCN=C(C)c1c(O)n(C2CCCCC2)c(=O)[nH]c1=O,4%,3%,0%,-12,5,6.6µM*
SMILES,Pf growth 48h,SARS PLP yeast,AMA1 RON2 block,Shiga inhibitor,CHX counter,Pf growth 96h
C=CCNC(=O)c1nc2ccccc2s1,223%,2%,0%,118*,51*,143%
CCN(CC)S(=O)(=O)c1cc(C(=O)N=c2sccn2C)ccc1OC,23%,-8%,23%,7,2,?
CN(CC(=O)Nc1ccccc1C(=O)NC1CC1)Cc1cccs1,-12%,-3%,31%,/,/,-21%
COc1ccccc1CNC(=O)C1CCC(CNS(=O)(=O)c2ccc(C)cc2)CC1 (centres undefined),?,3%,10%,-13,3,7.4µM*
CCCN1CCN(C(=O)c2cc(COc3ccc(F)c(F)c3)on2)CC1,20%,-7%,-11%,40*,29*,0%
CC1CCCN(c2nc3nonc3nc2N2CCCC(C)C2)C1 (centres undefined),10µM*,-25%,-6%,-3,-2,-8%
Cc1ccc(-c2nc(CS(=O)CC(=O)NCc3ccccc3)c(C)o2)cc1 (centres undefined),/,8%,1%,-19,-6,-38%
CCC(=O)N1CCC(C)(C(=O)Nc2ccc(OC)c(OC)c2)C1 (centres undefined),/,/,6%,/,/,/
CC(CCCCCCCCC(=O)O)N(CCO)C(=O)OC(C)(C)C (centres undefined),?,-1%,3%,/,/,?
NC(=S)N/N=C/c1coc2cc(Br)ccc2c1=O,55%,-1%,83%,2,-4,63%
CCN1CCN(S(=O)(=O)c2ccc(OC)c(NC(=O)c3ccccc3F)c2)CC1,-14%,0%,1%,/,/,7.4µM*
COc1cc(OC)c(C(=O)OC(C)C(=O)Nc2cccc(C(F)(F)F)c2)cc1OC (centres undefined),?,17%,-19%[2.32 µM],-9,-3,9.3µM*
NC(=S)Nc1ccc2cn[nH]c2c1,34%,1%,-7%,-7,-1,78%
Cc1ccccc1CNS(=O)(=O)c1c(C)[nH]c(C)c1C(=O)N1CCCCC1,-23%,-6%,0%,-5,0,?
Cc1c(C(=O)NCCCn2ccnc2)oc2ccccc12,0%,-1%,10%,12,8,-13%
CCCC1(c2ccccc2)NC(=O)N(CC(=O)c2[nH]c(C)c(C(=O)OCC)c2C)C1=O (centres undefined),4.1µM*,0%,0%,62,10,8.3µM*
c1ccn2cc(-c3ccc4c(c3)OCCO4)nc2c1,425%,-14%,-3%,21,4,26%
COc1ccc(CCN2CC(C(=O)N(C)CC(=O)Nc3ccc(Cl)c(C(F)(F)F)c3)CC2=O)cc1OC (centres undefined),?,-2%,40%,/,/,?
Oc1ccccc1CNc1nc2ccccc2n1CCN1CCCCC1,2.9µM*,9%,-13%,13,8,-21%
Cc1ccsc1C(=O)N1CCCC(CCC(=O)NCc2ccccc2F)C1 (centres undefined),0%,0%,?,29,15*,?
Cc1ccc(C(=O)CCc2ccc(N)cc2)cc1,61%,0%,-7%,96*,31*,56%
Cc1nn(-c2cccc(C(F)(F)F)c2)c(Cl)c1/C=N/Nc1cccc(C(=O)O)c1,257%,-37%,5%[2.32 µM],+,106*,i
Cc1cc2c(s1)c1cnn(Cc3cccc(Cl)c3)c(=O)c1n2C,/,/,/,-5,-1,/
